This is part of a sample that, as a whole, favours compounds with a hit. Of some 83,000 tested, about 20% had one in any assay.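 A percent growth of 40 corresponds to 60% growth inhibition; 0 means no net growth; -100 means all cells died. Active threshold: below 10.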 Unmarked numbers belong to inactive results. Activity calls are given as the source filed them.

Among the test systems are DU-145 prostate; K-562 leukemia; MALME-3M melanoma; MDA-MB-231 breast; RXF 393 renal; SF-268 CNS; SF-295 CNS; SF-539 CNS; UACC-257 melanoma; M14 melanoma.
What all share (experiment): NCI-60 one-dose screen, 48 h (100 = growth as untreated, 0 = no growth, -100 = all killed)
Holding throughout (conditions): 10 µM unless noted

For the compound `CCN(CC)c1ccc(C(=O)c2ccccc2)cc1`, the growth with DU-145 prostate is 102%; with K-562 leukemia, 95.2%; in the assay with MALME-3M melanoma, 95.3%; with MDA-MB-231 breast, 100%; in the assay with RXF 393 renal it was 111%; in the assay with SF-268 CNS, 96.9%. Moreover, the growth with SF-295 CNS is 101%; in the assay on SF-539 CNS it was 97.7%; with UACC-257 melanoma, 96.1%; with M14 melanoma it was 102%.
As for `CCN(Cc1ccccc1)c1ccc(C=O)cc1`, the growth in the assay with DU-145 prostate was 110%; in the assay on K-562 leukemia it was 93.3%; in the assay with MALME-3M melanoma, 117%; in the assay on MDA-MB-231 breast it was 96.5%; with RXF 393 renal it was 88.6%; in the assay with SF-268 CNS, 106%. Also, the growth in the assay with SF-295 CNS is 114%; with SF-539 CNS it was 87.7%; in the assay on UACC-257 melanoma, 106%; with M14 melanoma, 102%.
With `CCNC(=O)Oc1ccc(/C(=C(\C)c2ccccc2)c2ccc(OCCN3CCCCC3)cc2)cc1`, the growth in the assay on DU-145 prostate is 84.1%; with K-562 leukemia, 6.5% (active); with MALME-3M melanoma, 46.6%; in the assay with MDA-MB-231 breast it was 70.7%; with RXF 393 renal, 59.3%; with SF-268 CNS it was 68.1%. Also, the growth was 29.7% in the assay on SF-295 CNS, 24.3% in the assay with SF-539 CNS, -26.4% (active) in the assay with UACC-257 melanoma and -2.47% (active) with M14 melanoma.
Regarding `O=[N+]([O-])c1ccc(NC(=S)N/N=C/c2cc3ccccc3n3nnnc23)cc1`, the growth is 64.1% in the assay on DU-145 prostate; 12.5% in the assay with K-562 leukemia; 71.9% with MALME-3M melanoma; 61.2% with MDA-MB-231 breast; 30.1% with RXF 393 renal; 38.3% in the assay on SF-268 CNS. In addition, the growth in the assay on SF-295 CNS was 18.9%; in the assay on SF-539 CNS it was 9.9% (active); with UACC-257 melanoma, 90.2%; in the assay on M14 melanoma it was 75.5%.
Turning to `N#Cc1c(NC(=O)NCc2ccccc2)sc2c1CCCCC2`, the growth in the assay with DU-145 prostate was 3.54% (active); in the assay on K-562 leukemia, 12.7%; with MALME-3M melanoma, 44.7%; in the assay with MDA-MB-231 breast, 10.7%; in the assay with RXF 393 renal, -3.29% (active); with SF-268 CNS, 41%. Besides, the growth in the assay on SF-295 CNS is 19.9%; with SF-539 CNS, -5.27% (active); in the assay on UACC-257 melanoma, 61.6%; in the assay on M14 melanoma, 10.9%.
Turning to `CCCC/C=N/NC(=S)NCc1ccccc1`, the growth was 106% in the assay on DU-145 prostate; 91.7% with K-562 leukemia; 97% with MALME-3M melanoma; 98.8% in the assay with MDA-MB-231 breast; 106% in the assay on RXF 393 renal; 102% in the assay on SF-268 CNS. In addition, the growth in the assay with SF-295 CNS was 102%; with SF-539 CNS, 94%; with UACC-257 melanoma, 91.2%; with M14 melanoma, 87.4%.
As to `CCN(CC)CC[n+]1cc2cc(OC)c(OC)cc2c2ccc3cc4c(cc3c21)OCO4`, the growth in the assay with DU-145 prostate is 1.33% (active); with K-562 leukemia, 2.65% (active); with MALME-3M melanoma it was -2.49% (active); in the assay on MDA-MB-231 breast, -19.5% (active); with RXF 393 renal it was -39.1% (active); with SF-268 CNS, -16% (active). In addition, the growth with SF-295 CNS was -2.66% (active); with SF-539 CNS, -14.7% (active); in the assay with UACC-257 melanoma, 18%; in the assay with M14 melanoma, -54.2% (active).
For the compound `Nc1c(C(=O)Nc2cccc3cnccc23)sc2nc3c(cc12)C(=O)CCC3`, the growth with DU-145 prostate was 103%; with K-562 leukemia, 46.3%; in the assay with MALME-3M melanoma, 88.3%; in the assay on MDA-MB-231 breast, 83.4%; in the assay with RXF 393 renal it was 92.2%; in the assay with SF-268 CNS it was 96.4%. For the same compound, the growth is 74.9% in the assay on SF-295 CNS, 93.6% in the assay on SF-539 CNS, 95.6% with UACC-257 melanoma and 74.6% in the assay with M14 melanoma.
With `CCCCCCOc1ccc(/C=N/Nc2cc(C)nc3ccc(Cl)cc23)cc1`, the growth in the assay with DU-145 prostate was -49% (active); in the assay on K-562 leukemia it was -20.4% (active); with MALME-3M melanoma, -48.7% (active); in the assay on MDA-MB-231 breast, -79.9% (active); in the assay on RXF 393 renal, -94.3% (active); with SF-268 CNS it was 69.9%. The growth was -84.3% (active) in the assay with SF-295 CNS, -86.5% (active) in the assay with SF-539 CNS, 116% with UACC-257 melanoma and 2.01% (active) with M14 melanoma.
As to `COc1cccc(C(=O)NNc2nc(Cl)nc(N3CCN(C(c4ccccc4)c4ccccc4)CC3)n2)c1`, the growth in the assay with DU-145 prostate was 101%; in the assay with K-562 leukemia, -34.7% (active); in the assay on MALME-3M melanoma it was 84.1%; with MDA-MB-231 breast it was 59%; in the assay with RXF 393 renal, 78.4%; with SF-268 CNS it was 99.3%. The growth with SF-295 CNS was 96.3%; in the assay with SF-539 CNS it was 90.8%; in the assay with UACC-257 melanoma it was 88.4%; in the assay on M14 melanoma, 45.4%.
`CCOC(=O)c1cc(C(=O)c2ccc(OC)c(OC)c2)n2c1ccc1ccccc12`: the growth is 109% in the assay on DU-145 prostate; 86.8% with K-562 leukemia; 93.8% in the assay on MALME-3M melanoma; 66.9% with MDA-MB-231 breast; 95.7% in the assay with RXF 393 renal; 81% with SF-268 CNS. The growth was 96.9% with SF-295 CNS, 99.9% in the assay with SF-539 CNS, 107% with UACC-257 melanoma and 102% with M14 melanoma.
Take `CC1(C)CC[C@]2(C(=O)O)CC[C@]3(C)C(=CC[C@@H]4[C@@]5(C)Cc6c([nH]c7ccccc67)C(C)(C)[C@@H]5CC[C@]43C)[C@@H]2C1`: the growth is 49.5% in the assay with DU-145 prostate; 28.8% with K-562 leukemia; 115% in the assay on MALME-3M melanoma; 65.5% in the assay with MDA-MB-231 breast; 67.2% in the assay with RXF 393 renal; 54% in the assay on SF-268 CNS. In addition, the growth with SF-295 CNS is 36.7%; with SF-539 CNS, 36.2%; in the assay with UACC-257 melanoma, 88.5%; with M14 melanoma, 76.4%.
Turning to `CCCCCCNC(=O)Nc1ccc2cc3ccc(NC(=O)NCCCCCC)cc3nc2c1`, the growth was 21.7% in the assay on DU-145 prostate; -29.6% (active) with K-562 leukemia; -35.7% (active) in the assay on MALME-3M melanoma; -23.6% (active) in the assay with MDA-MB-231 breast; -47.7% (active) with RXF 393 renal; -62.8% (active) in the assay on SF-268 CNS. In addition, the growth is -47.5% (active) with SF-295 CNS, -77.1% (active) in the assay with SF-539 CNS, 72.6% in the assay on UACC-257 melanoma and 28.5% in the assay on M14 melanoma.
With `O=S(=O)(NCCNc1nccc(-c2c(-c3cccc(F)c3)nc3sccn23)n1)c1ccc(Br)cc1`, the growth in the assay on DU-145 prostate is 52.5%; in the assay on K-562 leukemia it was 38.7%; with MALME-3M melanoma, 71.1%; in the assay with MDA-MB-231 breast, 69.7%; with RXF 393 renal it was 72.7%; with SF-268 CNS it was 53%. In addition, the growth in the assay on SF-295 CNS was 58.7%; in the assay on SF-539 CNS, 76.4%; with UACC-257 melanoma it was 82%; in the assay on M14 melanoma it was 52.3%.
Take `COc1cc(/C=N/O)nc(-c2ccccn2)c1`: the growth in the assay with DU-145 prostate is 24.7%; in the assay with K-562 leukemia, 11.6%; in the assay on MALME-3M melanoma it was 6.48% (active); in the assay with MDA-MB-231 breast it was 26.5%; in the assay with RXF 393 renal, 21.2%; in the assay with SF-268 CNS, 6.74% (active). The growth with SF-295 CNS was 14.8%; in the assay on SF-539 CNS it was 4.89% (active); in the assay on UACC-257 melanoma, 5.15% (active); in the assay with M14 melanoma, 6.86% (active).

(Values after PubChem BioAssay (NCI).)
